For 56 compounds, inhibition results are on record in PubChem BioAssay AID652257 (The Scripps Research Institute Molecular Screening Center, 2013).

Out of some 370,000 compounds screened, about 4,800 (1.3%) were called active.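 Rule for the calls: active = inhibition above about 21% made by adding two undisclosed values (limit read from the data); inactive = the rest.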 This excerpt belongs to a sample that is enriched for actives.

Chain of Protein arginine N-methyltransferase 1 (Homo sapiens) (Q99873 whole entry, looked up): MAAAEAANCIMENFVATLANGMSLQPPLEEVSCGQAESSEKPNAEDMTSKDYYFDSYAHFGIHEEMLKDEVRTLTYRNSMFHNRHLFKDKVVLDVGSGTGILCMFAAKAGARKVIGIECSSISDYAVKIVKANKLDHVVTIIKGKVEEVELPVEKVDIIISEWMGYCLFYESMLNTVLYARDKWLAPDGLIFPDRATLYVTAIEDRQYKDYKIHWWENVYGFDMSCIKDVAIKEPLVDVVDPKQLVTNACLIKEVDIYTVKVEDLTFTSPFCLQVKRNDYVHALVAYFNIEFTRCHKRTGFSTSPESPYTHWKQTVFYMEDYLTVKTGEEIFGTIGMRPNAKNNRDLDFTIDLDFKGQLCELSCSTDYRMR

The assay concerns the target Protein arginine N-methyltransferase 1 (Homo sapiens) (UniProt Q99873). Description: PRMT1 methyltransferase inhibitors, primary screen, biochemical, fluorescence polarization (AID 652257). The note with it: recombinant PRMT1, activity-based probe fluorescence polarization; at 2.79 µM; hits give high values. Background: Fluorescence polarisation rises when a labelled molecule tumbles more slowly, as on binding a larger partner.
By inhibition is commonly meant the change of the read-out against control, counted positive when it falls. Turning to `CC(c1ccc(N)cc1)c1cn(C)c2ccccc12` (stereo unspecified), the inhibition was -3.45% (inactive).

For the compound `Cc1ccc(-n2c(SCC(=O)Nc3ccc(S(=O)(=O)Nc4nccs4)cc3)nnc2-c2ccccn2)cc1`, the inhibition was -1.31% (inactive).

As for `O=S1(=O)c2c(cccc2N2CC[C@H](O)C2)O[C@@H]2CCN1C2`, the inhibition is -1.77% (inactive). For the compound `CN1CCc2nc(SC(C(=O)O)c3ccccc3)c(C#N)c(-c3cccs3)c2C1` (stereo unspecified), the inhibition was 11.9% (inactive). Next, `CC1(c2ccccc2Cl)NC(=O)N(CC(=O)NC(=O)NCc2ccco2)C1=O` (stereo unspecified): 5.3% (inactive); `CCOCCCNC(=S)N1CCC(NC(=O)C2CCCCC2)CC1`: 4.18% (inactive).

In the case of `COC(=O)CC1CCc2cc(C)cc(C(CC(C)C)NC(=O)[C@H](CC(C)C)NC(=O)OCc3ccccc3)c2O1` (stereo partly specified), the inhibition was -2.67% (inactive). `O=C1C(Cl)=C(Oc2ccccc2)C(=O)c2ccccc21`: the inhibition was 88.5% (active). Turning to `CCN(CC)S(=O)(=O)c1cccc(-c2n[nH]c(=S)n2/N=C/c2ccc(C(=O)OC)cc2)c1`, the inhibition is 31.9% (active).

As for `CCCCC(=O)N[C@@H]1CC[C@@]23CCCN2C(=O)CCC[C@H]3[C@H]1C`, the inhibition was -1.5% (inactive). For `O=C(O)c1c(NC(=O)N2CCCC2)sc2c1CCCC2`, the inhibition is 4.25% (inactive). On to `CCCCNC(=O)C[C@H]1C(=O)N(Cc2ccc(OC)cc2)C2=CCCC[C@@]21C(=O)OCC`, for which the inhibition was 2.73% (inactive).

In the case of `Cc1cccc(N(CC(=O)N2CCCC2)S(C)(=O)=O)c1C`, the inhibition is 0.79% (inactive). For `CC(NC(=S)NC1CCCCC1)C(c1ccccc1)N1CCOCC1` (stereo unspecified), the inhibition is 0.42% (inactive). Consider `C=CCC(NCc1ccco1)c1ccc(OC)cc1` (stereo unspecified), for which the inhibition is -0.85% (inactive). Next, `O=C(Nc1c(-c2ccccc2)nc2c(Br)cc(Br)cn12)c1ccco1`: 0.75% (inactive); `CN1C(=O)C(Br)(Br)CC1c1cccnc1` (stereo unspecified): 1.18% (inactive). Take `O=S(=O)(c1ccc2c(c1)OCCCO2)N1CCN(S(=O)(=O)c2c(F)cccc2F)CC1`: the inhibition is -4.09% (inactive). Regarding `COc1cc(/C=C/C(=O)n2cnc3ccccc32)cc(OC)c1OC`, the inhibition was 5.15% (inactive).

As to `COc1ccc(NC2=CC(=S)NC(C)(C)C2)cc1`, the inhibition is 33.8% (active). Under `COc1ccc(C2NC(=O)N(C)C(C)=C2[N+](=O)[O-])cc1` (stereo unspecified) stands -2.65% (inactive). Consider `Cc1c(NC(=O)CCCOc2ccccc2)cccc1[N+](=O)[O-]`, for which the inhibition was 2.67% (inactive). Under `O=C(Cn1c(N2CCN(C/C=C/c3ccccc3)CC2)nc2ccccc21)c1ccccc1` stands 0.25% (inactive); under `CN(C)c1ccc(C(CC(=O)O)C(=O)O)cc1` (stereo unspecified), 39.2% (active); under `C=CCN1C(=O)[C@H](CC(=O)NCCCN2CCCC2=O)[C@@]2(C(=O)OCC)CCCC=C12`, 0.15% (inactive). As for `O=C(C1CCN(S(=O)(=O)c2ccccc2)CC1)N1CCN(C2CCCCC2)CC1`, the inhibition is -0.34% (inactive). Next, `Cc1nc(NC(=O)C(C)(C)C)sc1[N+](=O)[O-]`: -3.06% (inactive); `CCC(=C/c1sc2ccc3ccccc3c2[n+]1C)/C=C1\Sc2ccc3ccccc3c2N1C`: 75.6% (active); `O=C(CC1CCCCC1)NCc1ccco1`: -1.65% (inactive). Under `CCc1ccccc1NC(=O)CSc1nnc(-c2cccs2)o1` stands -1.47% (inactive); under `Cc1cc(C)cc(C(=O)N2CCN=C2SCc2ccc([N+](=O)[O-])cc2)c1`, -6.78% (inactive).

On to `COc1cc(C(=S)N2CCOCC2)ccc1O`, for which the inhibition was 24.1% (active). In the case of `COC(=O)[C@@]12CCCCC3=C1N(CCC3)C(=O)[C@H]2CC(=O)NCc1cccc2ccccc12`, the inhibition was 0.96% (inactive). `C=CC1=CCN(S(=O)(=O)C(C)(C)C)[C@@H]1CCO`: the inhibition was -1.03% (inactive).

In the case of `O=C(Nc1ccccc1Cl)/C(Cl)=C(\Cl)S(=O)c1ccccc1` (stereo unspecified), the inhibition is 80.3% (active).

With `CCCNC(=O)C1(C)CCCN(C(=O)c2oc3ccccc3c2C)C1` (stereo unspecified), the inhibition was -2.54% (inactive). Next, `CC[C@]1(O)C[C@@H]2CN(CCc3c([nH]c4ccccc34)[C@@](C(=O)OC)(c3cc4c(cc3OC)N(C)[C@H]3[C@@](O)(C(=O)OC)[C@H](OC(C)=O)[C@]5(CC)C=CCN6CC[C@]43[C@@H]65)C2)C1`: 4.62% (inactive); `Cc1ccc(/C=C/C(=O)Nc2cc(S(=O)(=O)N3CCCCCC3)ccc2OCC(F)(F)F)o1`: 24.7% (active); `CCN(CC)S(=O)(=O)c1cccc(NC(=O)c2ccc(S(=O)(=O)N3CCCC3)cc2)c1`: 2.8% (inactive).

Consider `Cc1cccc(C)c1NC(=O)C(Cl)C(=O)c1ccccc1` (stereo unspecified), for which the inhibition is 32% (active). Next, `O=C(CSc1nc2nccnc2c(=O)n1Cc1cccs1)Nc1ccccc1F`: 5% (inactive); `CC(=O)Nc1ccc(C(=O)Nc2nc(-c3cc(C)n(Cc4ccccc4)c3C)cs2)cc1`: 25.2% (active). Under `Brc1ccccc1CN1CCC(Cc2ccccc2)CC1` stands -1.49% (inactive).

With `C#CCN([C@@H](C)C(=O)OCC)S(=O)(=O)c1ccc(Br)cc1F`, the inhibition is -2.15% (inactive). On to `CC1CCc2c(nc3ncnn3c2Nc2ccc(OC(F)(F)F)cc2)C1` (stereo unspecified), for which the inhibition was 0.92% (inactive). Next, `COc1cc(C(=S)NCc2ccccc2)cc(Br)c1O`: 27.5% (active); `Cc1ccc2c(c1)N(CCCC(=O)NCc1cccnc1)C(=O)CO2`: 0.38% (inactive). Under `COC(=O)[C@]12C[C@H](CC(=O)NCc3ccccc3)C(=O)N(CCC3=CCCCC3)C1=C[C@H](C(C)C)O[C@@H]2C1CC1` stands -0.96% (inactive); under `CCOc1cnc(C(=O)NNC(=O)c2ccccc2Br)o1`, 0.46% (inactive). Next, `Cc1noc(C)c1C(=O)OC(C)C(=O)Nc1ccc2c(c1)OCO2` (stereo unspecified): -4.06% (inactive); `Cc1ccc(C(=O)CSc2nc3ccccc3c(=O)n2N)o1`: 6.79% (inactive). In the case of `CNc1nc(=O)n(C2CCCO2)cc1C` (stereo unspecified), the inhibition was 4.11% (inactive).

As for `Cc1sc(NC(=S)NC(=O)c2cccs2)nc1-c1ccc(CC(C)C)cc1`, the inhibition is -4.11% (inactive).

With `COc1ccc(C(=O)Nc2c(Cl)cc(Cl)cc2C(=O)N2CCC(C)CC2)cc1`, the inhibition was 1.04% (inactive). Under `COC(=O)c1cc(NS(=O)(=O)c2ccc3c(c2)c(=O)n(C)c(=O)n3C)cc(C(=O)OC)c1` stands 3.19% (inactive); under `CC(C)NC(=O)NNc1c(Cl)cncc1Cl`, -2.84% (inactive).
